Results on 35 compounds are retold here after PubChem BioAssay AID624101 (Broad Institute, 2012).

Among all 70,000 compounds or so, about 120 (0.17%) were called active. The sample holds actives, similar compounds and a random draw of the others, so the mix is not that of the screen. A number with no mark means an inactive call. Rule as the data show it: active = inhibition above about 34%; inconclusive = no clear call, values can overlap the other calls; inactive = below about 11%.

The target of the assay is Isocitrate dehydrogenase [NADP] cytoplasmic (Homo sapiens) (UniProt O75874). Put plainly: PubChem AID 624101.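 Also: 0% = DMSO and 100% = no enzyme.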 To be noted: IDH1 R132H reductase, diaphorase/resazurin fluorescence, 60 min; at 10 µM; stronger effect = higher value.
Chain of Isocitrate dehydrogenase [NADP] cytoplasmic (Homo sapiens) (O75874 whole entry R132H): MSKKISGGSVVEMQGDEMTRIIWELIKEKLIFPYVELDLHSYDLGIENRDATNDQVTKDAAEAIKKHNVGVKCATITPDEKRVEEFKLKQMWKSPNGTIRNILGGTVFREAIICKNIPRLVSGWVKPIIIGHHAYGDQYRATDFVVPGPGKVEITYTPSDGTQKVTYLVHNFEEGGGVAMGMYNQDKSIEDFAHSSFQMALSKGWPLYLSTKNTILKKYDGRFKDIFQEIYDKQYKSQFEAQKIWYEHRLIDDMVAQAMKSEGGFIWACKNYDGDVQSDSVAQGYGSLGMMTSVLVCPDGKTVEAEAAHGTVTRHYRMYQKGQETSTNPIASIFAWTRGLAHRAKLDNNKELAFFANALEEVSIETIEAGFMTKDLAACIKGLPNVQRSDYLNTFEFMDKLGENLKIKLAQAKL
In the case of `CO[C@H]1CN(C)C(=O)c2cc(NS(=O)(=O)c3ccccc3)ccc2OC[C@H](C)N(C(=O)NC(C)C)C[C@@H]1C`, the inhibition was 0.066%.

In the case of `O=C(N[C@@H]1CC[C@H](CCn2cc(C3CC3)nn2)O[C@H]1CO)c1cccnc1`, the inhibition was 0.0945%.

`CCC(=O)N(C)C[C@@H]1Oc2cc(C#CC(C)(C)O)ccc2S(=O)(=O)N([C@@H](C)CO)C[C@@H]1C`: the inhibition is -1.91%.

`O=C(C[C@@H]1CC[C@H](NC(=O)CN2CCOCC2)[C@@H](CO)O1)NCCc1ccccc1`: the inhibition was 0.1%.

As for `CO[C@H]1CN(C)C(=O)c2ccc(NC(=O)c3cc(C)on3)cc2OC[C@H](C)N(C)C[C@H]1C`, the inhibition is 0.444%.

For the compound `O=C(C[C@H]1C[C@@H]2c3cc(NC(=O)CC4CC4)ccc3O[C@@H]2[C@H](CO)O1)NCc1cccnc1`, the inhibition was -0.193%.

With `O=C(NCC[C@H]1CC[C@H](NC(=O)C2CC2)[C@@H](CO)O1)c1ccc(F)cc1`, the inhibition is 0.372%.

For the compound `CCCN(C)C[C@H]1Oc2cc(C#CCC(C)C)ccc2S(=O)(=O)N([C@H](C)CO)C[C@H]1C`, the inhibition was -4.36%.

As for `CO[C@H]1CN(C)C(=O)c2ccc(NC(=O)c3ccc4c(c3)OCO4)cc2OC[C@@H](C)NC[C@@H]1C`, the inhibition was 0.0335%.

Consider `CO[C@@H](CN(C)S(=O)(=O)c1ccccc1)[C@@H](C)CN(Cc1ccccc1Cl)[C@H](C)CO`, for which the inhibition is -0.567%.

As for `CC(C)CC#Cc1ccc2c(c1)O[C@@H](CN(C)C(=O)c1ccccn1)[C@@H](C)CN([C@H](C)CO)S2(=O)=O`, the inhibition is -2.87%.

On to `O=C(N[C@H]1CC[C@H](CCn2cc(C3(O)CCCC3)nn2)O[C@H]1CO)C1CC1`, for which the inhibition is -0.0085%.

As to `CN(C)C(=O)C[C@@H]1C[C@@H]2c3cc(NC(=O)c4ccc5c(c4)OCO5)ccc3O[C@@H]2[C@H](CO)O1`, the inhibition is -0.927%.

In the case of `CO[C@H]1CC[C@@H]2CCOc3c(C#N)cccc3C(=O)N(C)CCCC(=O)N(C)C[C@@H]1O2`, the inhibition was -0.199%.

On to `Cc1noc(C)c1C(=O)N(C)C[C@H]1OCc2ccccc2-c2c(n(C)c3ccccc23)C(=O)N([C@@H](C)CO)C[C@H]1C`, for which the inhibition is -2%.

As for `Cc1ccc(-c2ccc3c(c2)O[C@@H](CN(C)C(=O)CC2CC2)[C@@H](C)CN([C@@H](C)CO)S3(=O)=O)cc1`, the inhibition was -0.129%.

On to `O=C(C[C@@H]1C[C@@H]2c3cc(NC(=O)Cc4ccncc4)ccc3O[C@@H]2[C@H](CO)O1)NCc1cccc(F)c1`, for which the inhibition was 0%.

As for `CO[C@@H]1CN(C)C(=O)c2cc(NS(C)(=O)=O)ccc2OC[C@@H](C)N(C(=O)C2CCC2)C[C@@H]1C`, the inhibition was -0.303%.

`C[C@H](NC(=O)N(C)C[C@@H]1OCc2ccccc2-c2ccccc2C(=O)N([C@H](C)CO)C[C@@H]1C)c1ccccc1`: the inhibition is -1.38%.

For the compound `CO[C@@H]1CN(C)C(=O)c2cc(NC(=O)C3CC3)ccc2OC[C@H](C)N(C(=O)CN2CCOCC2)C[C@@H]1C`, the inhibition is 0.377%.

Take `C[C@H](NC(=O)C[C@@H]1CC[C@@H](NC(=O)Cc2ccccn2)[C@@H](CO)O1)c1ccccc1`: the inhibition was 0.0085%.

As for `Cc1noc(C)c1S(=O)(=O)Nc1ccc2c(c1)C(=O)N([C@H](C)CO)C[C@H](C)[C@H](CN(C)S(C)(=O)=O)OCCCC[C@H](C)O2`, the inhibition is 2.45%.

In the case of `CC(C)NC(=O)N[C@H]1CC[C@H](CC(=O)NC2Cc3ccccc3C2)O[C@H]1CO`, the inhibition was 0.112%.

As to `Cc1ccc(S(=O)(=O)NCC[C@@H]2CC[C@H](NC(=O)CC3CC3)[C@H](CO)O2)cc1`, the inhibition is -0.044%.

Consider `COc1ccccc1-c1cnc2c(c1)C(=O)N([C@@H](C)CO)C[C@H](C)[C@@H](CN(C)C(C)=O)O2`, for which the inhibition was -1.01%.

As to `CO[C@H]1CN(C)C(=O)c2ccc(NC(=O)C3CCC3)cc2OC[C@@H](C)N(Cc2ccccn2)C[C@H]1C`, the inhibition is 0.331%.

With `C[C@@H]1CN([C@@H](C)CO)C(=O)c2cc(-c3ccccc3F)cnc2O[C@H]1CN(C)C(=O)C1CC1`, the inhibition was 0.564%.

Regarding `Cc1ccc(S(=O)(=O)N[C@H]2CC[C@H](CC(=O)NCc3ccccc3F)O[C@@H]2CO)cc1`, the inhibition was -0.113%.

Consider `O=C(C[C@@H]1C[C@@H]2c3cc(NC(=O)C4CCC4)ccc3O[C@@H]2[C@@H](CO)O1)NCc1ccccc1`, for which the inhibition was 0.171%.

For `CO[C@@H]1CN(C)C(=O)c2cc(NC(=O)C3CCOCC3)ccc2OC[C@H](C)N(Cc2cccnc2)C[C@H]1C`, the inhibition was -0.057%.

On to `COCC(=O)Nc1ccc2c(c1)C(=O)N(C)C[C@@H](OC)[C@@H](C)CN(C(=O)c1ccccc1)[C@@H](C)CO2`, for which the inhibition is 0.0325%.

On to `O=C(C[C@H]1CC[C@@H](NC(=O)Nc2ccc(F)cc2)[C@@H](CO)O1)NCCN1CCCC1`, for which the inhibition is -0.0445%.

On to `O=C(C[C@@H]1C[C@@H]2c3cc(NS(=O)(=O)c4ccc(F)cc4)ccc3O[C@@H]2[C@H](CO)O1)N1CCCCC1`, for which the inhibition is 0.296%.

On to `CC(C)NC(=O)N[C@H]1CC[C@@H](CC(=O)NCc2ccc(Oc3ccccc3)cc2)O[C@@H]1CO`, for which the inhibition is -0.181%.

With `CO[C@H]1CN(C)C(=O)c2cc(NC(=O)C3CC3)ccc2OC[C@@H](C)NC[C@H]1C`, the inhibition was -0.162%.
